Assay results from ChEMBL document CHEMBL3988442, “University of Dundee, Small-Polar-MMV Screening Library” (2021).
Among all 69,000 compounds or so, about 950 (1.4%) showed an effect of 50% or more. Only a selection was taken, and strong results are over-represented in it overall.

tested on: Mycobacterium tuberculosis; test: Cornell M. t heat shock assay; assay type: functional, organism-based; design: dose or concentration left out as unconfirmed; also: in the data most compounds retested in dose-response had high values

| SMILES | Percent Effect |
| --- | --- |
| c1cnn(CCNCc2csc(-c3ccc4c(c3)OCO4)n2)c1 | 65.17% |
| O=C(NCC1CC1)[C@H]1C[C@@H]2CCN(Cc3ccc4c(c3)OCO4)C[C@@H]2O1.O=C(O)C(F)(F)F | -28.42% |
| O=C(O)C(F)(F)F.c1ccc(CN2Cc3nccn3CC(Cn3cccn3)C2)nc1 (stereo not given) | 11.05% |
| COc1c(C)cnc(CNCC(C)C)c1C | -4.994% |
| CN(C)CCN1CCCC12CCN(C(=O)c1cccnc1)CC2.O=C(O)C(F)(F)F.O=C(O)C(F)(F)F | -6.366% |
| CC(=O)N1C[C@@H]2CC[C@H](C1)N(S(=O)(=O)c1cc(F)ccc1C)C2 | -2.155% |
| Cc1cc(C)c2[nH]c(C)c(CC(=O)N(C)CCN(C)C)c2c1.O=C(O)CC(O)(CC(=O)O)C(=O)O | -5.156% |
| O=C(O)C(F)(F)F.O=C1C[C@H]2[C@@H](CCN2C(=O)Cc2cccs2)N1Cc1cccnc1 | -27.42% |
| CC(=O)N1Cc2ccnn2CC(C(=O)NCc2cccnc2)C1.O=C(O)C(F)(F)F (stereo not given) | 37.04% |
| CN(C)CCn1c2c(ccc1=O)CC(NCc1cnn(C)c1)CC2.O=C(O)C(F)(F)F.O=C(O)C(F)(F)F (stereo not given) | 21.9% |
| Cc1cnccc1CN1CC[C@@](C)(O)[C@H](Oc2cccc(F)c2)C1 | -11.46% |
| COCCN1CC2(CCOCC2)c2cc(NC(=O)C3CC=CC3)ccc21.O=C(O)C(F)(F)F | 100.7% |
| CN(C)CCN1C(=O)CCC12CCN(Cc1cccs1)CC2.O=C(O)C(F)(F)F.O=C(O)C(F)(F)F | -4.329% |
| Cc1cc(Cc2cccc(C(F)(F)F)c2)cc(C2CCCNC2)n1 (stereo not given) | 52.39% |
| O=C(NC1CC1)[C@@]12CCO[C@@H]1CCN(Cc1ccc3c(c1)OCO3)C2.O=C(O)C(F)(F)F | 3.117% |
| COCC(=O)N1CCn2c(COc3cccnc3)cnc2C1C.O=C(O)C(F)(F)F (stereo not given) | 5.093% |
| CCO[C@H]1CN(CC2CCOCC2)[C@@H]2CCCO[C@H]12.O=C(O)C(F)(F)F | 43.93% |
| Cc1nc(CN2CCCC2c2ccsc2)nc2ccccc12 (stereo not given) | 40.46% |
| CC/N=c1\c(NC(=O)C(C)(C)C)c(O)oc2ccccc12 | -10.16% |
| CCc1cc(NCCNC(=O)c2cccnc2)n2nc(C)c(C)c2n1 | -20.84% |
| COCCC(=O)N1CCOCC2(CCN(Cc3cccs3)C2)C1.O=C(O)C(F)(F)F (stereo not given) | -16.95% |
| CS(=O)(=O)N1CCOCC2(CCN(c3ccccn3)C2)C1.O=C(O)C(F)(F)F (stereo not given) | -2.08% |
| Cn1ccnc1CN1C[C@@H]2[C@@H](C1)OCC(=O)N2CC1CCCC1.O=C(O)C(F)(F)F | -35.26% |
| Cn1c2ncccc2c(=O)n1CC(=O)NCCC1=CCCCC1 | -2.25% |

| SMILES | Percent Effect |
| --- | --- |
| CC(C)c1cc(C(=O)N2C[C@H]3CC[C@@H]2CN(Cc2cscn2)C3)no1 | 37.62% |
| c1cnnc(N2CCCC2CNCc2nc(-c3ccco3)no2)c1 (stereo not given) | 13.72% |
| CC[C@H]1CN2CC[C@H]1C[C@@H]2CNCc1ccc(OC(F)(F)F)cc1 | 100.5% |
| Cl.FC(F)CNc1cnc(C2CCCN2)cn1 (stereo not given) | -21.09% |
| Cc1cc(CN(C)CCC(O)c2ccccc2)no1 (stereo not given) | 50.59% |
| CCN1CCOCC12CCN(C(=O)Cc1ccccc1)CC2.O=C(O)C(F)(F)F | -16.25% |
| CS(=O)(=O)N[C@@H]1CCO[C@]2(CCN(C(=O)c3cnccn3)C2)C1 | 9.518% |
| CCCNC(=O)c1cn(C(C)(C)C)c2ncccc12 | 52.59% |
| COC1CN(C(=O)COC(C)=O)CCC(=O)N(C)c2ccccc21 (stereo not given) | 45.97% |
| COc1ccc(NC(=O)Cn2nc(C)c(C(C)=O)c2C)cc1 | 105.6% |
| Cc1cc(C(=O)NC2=NCCS2)c(C)n1-c1ccccn1 | 4.567% |
| Cc1nn(C)cc1CN(C)C(=O)c1ccccn1 | -16.12% |
| CC(=O)N1CCN(c2cc(C3CCNCC3)ccn2)CC1.Cl.Cl | 2.778% |
| Cc1nc(CN2CCOCC3(CCN(c4ccccn4)C3)C2)cs1.O=C(O)C(F)(F)F.O=C(O)C(F)(F)F (stereo not given) | -41.64% |
| Cc1nc(CN2CCc3cc(C(=O)O)c(N(C)C)nc3CC2)cs1.O=C(O)C(F)(F)F.O=C(O)C(F)(F)F | 3.488% |
| Cc1cc(C(F)(F)F)n2nc(C3CCCN3C3CCSCC3)cc2n1.O=C(O)CC(O)(CC(=O)O)C(=O)O (stereo not given) | -13.15% |
| O=C(CCNc1ncc2c(n1)CCN2c1ccccc1)N1CCCC1 | 58.85% |
| Cc1ccc(-c2nc(CNS(=O)(=O)N(C)C)[nH]c2-c2ccccn2)cc1 | 101.5% |
| O=C(O)C(F)(F)F.c1cnc(N2CCOCC3(CN(Cc4cc[nH]n4)CCO3)C2)nc1 (stereo not given) | -18.22% |
| Cc1ccc(CNC(CN2CCN(C)CC2)c2ccccc2)cc1C (stereo not given) | 7.265% |
| CCC(C)S(=O)(=O)N1CCc2nc(C3CCNCC3)ncc2C1.Cl (stereo not given) | -3.075% |
| O=C(O)C(F)(F)F.O=C([C@@H]1C[C@@H]2CCN(CCc3ccccc3)C[C@H]2O1)N1CCCC1 | 7.524% |
| CCc1n[nH]c(C(=O)NCCn2ccc(C)n2)c1C | -5.809% |
| Cc1ccoc1C(=O)N1CCc2ccc(=O)n(CCN(C)C)c2CC1.O=C(O)C(F)(F)F | -10.47% |

| SMILES | Percent Effect |
| --- | --- |
| Cn1cnc2c1CCN(Cc1csc(-c3ccc(F)cc3)n1)C2 | 1.572% |
| Cc1ccc(CNCCC(O)(c2nccn2C)C(F)(F)F)o1 (stereo not given) | -16.27% |
| O=C(NC1CC1)c1cn(C2CCN(c3cc(C4CC4)ncn3)CC2)nn1 | 61.79% |
| COCCC(=O)N1CC2(CCN(Cc3ccccc3Cl)CC2)C1.O=C(O)C(F)(F)F | 12.96% |
| O=C1N(Cc2ccc(F)c(F)c2)CCCC12CCN(C1CCCCC1)C2 (stereo not given) | 88.26% |
| c1ccc(-c2nc3c(c(NCCCn4cncn4)n2)CCNCC3)nc1 | 8.8% |
| Cc1nc(Nc2nccs2)cc(C2CCCN2C2CCOCC2)n1 (stereo not given) | -17.35% |
| Cl.NCC(=O)N1CCC(c2ccnc(Nc3cc(C(F)(F)F)ccn3)n2)C1 (stereo not given) | -2.931% |
| CN(C)c1nc(N)nc(CN2CCCC(c3ccccc3)CC2)n1 (stereo not given) | -13.13% |
| CCC(NC(=O)Nc1ccc(OC)c(C)c1)c1noc(C)n1 (stereo not given) | 14% |
| CCN(CC)C(=O)CSc1nnc(CCNC(=O)OC(C)(C)C)o1 | 3.451% |
| Cc1cccn2cc(CN3CCCC(c4noc(C5CC5)n4)C3)nc12 (stereo not given) | 100.9% |
| Cc1cnn(CC2CN(Cc3nc(-c4ccsc4)no3)CCO2)c1 (stereo not given) | 77.9% |
| CC(C)(C)c1ncc(CNc2ccccc2Cn2cncn2)s1 | -19.95% |
| Cc1nn(C)cc1-c1cncn1CCc1ccc2c(c1)OCCO2.Cl | -2.438% |
| Clc1cc(CN2CCCN3CCCC3C2)c2ncccc2c1 (stereo not given) | 99% |
| Cc1cc(=O)n(CC(=O)NC(C)C)c(Nc2ccc(F)c(C)c2)n1 | -7.671% |
| O=C(CN1CCOC(CNc2cccnn2)C1)NCc1ccccn1 (stereo not given) | -12.01% |
| CCN1CCN(C)C(=O)C12CCN(Cc1csc(C)n1)CC2.O=C(O)C(F)(F)F | 25.71% |
| Cc1cnn(CC2CCCN2CC(=O)NCc2ccccn2)c1 (stereo not given) | -22.46% |
| COc1ccc(CN2CCC3(CC2)NC(=O)CC3c2cnn(C)c2)cc1.O=C(O)C(F)(F)F (stereo not given) | -26.9% |
| O=C(O)C(F)(F)F.O=C(O)C(F)(F)F.O=C1NC2(CCN(Cc3cccs3)CC2)CC1c1ccncc1 (stereo not given) | -33.96% |
| CS(=O)(=O)N[C@@H]1CN(C(=O)c2cccnc2)[C@@H]2CCCO[C@@H]21.O=C(O)C(F)(F)F | -22.75% |
| CCc1cc(=O)[nH]c(SCc2ccccn2)n1 | 70.99% |

| SMILES | Percent Effect |
| --- | --- |
| CCOc1ccc(Br)cc1-c1cc(N)[nH]n1.Cl | 3.82% |
| CN(Cc1nc2ccccc2c(=O)[nH]1)C[C@@H]1CCCN2CCCC[C@H]12 | 44.63% |
| Cc1ccc(C(CCNCCCN(C)C)C2CCOC(C)(C)C2)cc1.O=C(O)C(=O)O (stereo not given) | -7.6% |
| Cc1cnn(CC2CCCN2CC(=O)Nc2nncs2)c1 (stereo not given) | -6.011% |
| Oc1cccc(-c2cc(C3CCN(Cc4cncnc4)C3)ccn2)c1 (stereo not given) | 20.76% |
| CCc1cc(N2CCC(n3cc(C(=O)NCC(C)C)nn3)CC2)ncn1 | 7.459% |
| COCCN1CCC2(CC1)CC(OCC1CC1)c1ccc(C)cc12 (stereo not given) | 53.27% |
| COc1coc(C(=O)Nc2nc(-c3ccncc3)cs2)cc1=O | -11.7% |
| Cl.c1cnc(Nc2cc(CCC3CCCNC3)ccn2)cn1 (stereo not given) | 5.615% |
| OCCOc1cc(F)ccc1NCc1cccc(F)c1F | -41.85% |
| Clc1ccccc1C1(c2ccnc(-c3ncccn3)n2)CCNCC1 | -0.2715% |
| CN(C)C(=O)C1CCN(C2CCN(CC3CCC3)CC2)CC1.O=C(O)C(F)(F)F.O=C(O)C(F)(F)F | 5.992% |
| O=C(NCc1ccccn1)[C@@]12CCO[C@@H]1CCN(C1CCCC1)C2.O=C(O)C(F)(F)F.O=C(O)C(F)(F)F | 40.27% |
| O=C(O)C(F)(F)F.O=C(O)C(F)(F)F.c1cncc(C2COC3(CCN(CC4CCOCC4)CC3)C2)c1 (stereo not given) | -13.27% |
| CC1(C(=O)N2CCOCC2)CN(Cc2ccccc2F)CCO1 (stereo not given) | 10.07% |
| O=C(N1CCCC1)N1CC[C@H]2[C@H]1CCN2c1ncccn1.O=C(O)C(F)(F)F | -10.67% |
| CCc1cnc(N)nc1NC(C)c1ccc(C)c(C)c1 (stereo not given) | 51.29% |
| Cc1noc(NC(=O)c2ccc(Br)s2)n1 | 103.3% |
| Cc1cccc(CN2C[C@@H](C)[C@@]3(CCN(CC(=O)N(C)C)C3=O)C2)c1.O=C(O)C(F)(F)F | -6.766% |
| COc1ccc(CNCC(C)Oc2ccccn2)cc1.Cl (stereo not given) | -11.53% |
| CC(C)CC(=O)N1CC(=O)N(Cc2ccco2)CC(O)C1 (stereo not given) | 14.12% |
| COc1cccc([C@H]2CN(C(=O)c3cc(C)on3)C[C@@H]2N)c1 | -0.4367% |
| CN(C)CCOCC1CN(Cc2ccncc2)Cc2nnn(C)c21.O=C(O)C(F)(F)F.O=C(O)C(F)(F)F.O=C(O)C(F)(F)F (stereo not given) | -16.03% |
